Drawing on PubChem BioAssay, this text covers composite z-score and z-score for five molecules.

The source made the active and inactive calls. Unless noted, no rule for the calls is given here.

Assay [1] relates to Wnt5a (protein binding on small-molecule microarray). Kind of assay: small molecules binding Wnt5a protein – biophysical, small-molecule microarray, 635/667 nm fluorescence, primary screen (AID 1142).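 Also: fluorescence read at 667 nm with signal to noise per printed feature.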 To be noted: 635 nm fluorescence, higher = more signal.
Assay [2] is described as follows: ATP-based viability of Huh7 replicon cells – cell-based, CellTiter-Glo luminescence, basal, 48 h, cytotoxicity control for HCV replication inhibitor project, primary screen (AID 1143).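 Also: Huh7 hepatoma cells carrying a hepatitis C replication reporter with no stimulus; test concentration not given here.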 To be noted: higher = more signal, called active from +8 up or from −8 down.
Assay [3] in a line: Pseudomonas biofilm growth suppression – PAO1 strain, BacTiter-Glo luminescence, LB-PBS, primary screen (AID 1144). To be noted: P. aeruginosa PAO1 biofilm, 12 h, higher = more signal.
Assay [4] can be described thus: basal CRE-LacZ reporter activity in PC12 – cell-based, unstimulated, primary screen (AID 1145). The following applies: no forskolin, luminescence, 4.5 h, higher = more signal, called active from +8 up or from −8 down.
Assay [5] in a line: forskolin-driven CRE-LacZ activity in PC12 – cell-based, CRE-LacZ reporter, forskolin-stimulated, primary screen (AID 1146).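 Also: PC12 cells with 6xCRE LacZ reporter stimulated by forskolin 10 µM; beta-galactosidase reporter signal reflecting CREB driven transcription.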 To be noted: luminescence, 4.5 h, higher = more signal, called active from +8 up or from −8 down.
Assay [6] addresses Streptavidin (Streptomyces avidinii) (UniProt P22629). Kind of assay: compounds binding control protein streptavidin – biophysical, small-molecule microarray, 635/667 nm fluorescence, artefact control for SMM compound annotation, primary screen (AID 1147).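 Also: signal reflects streptavidin binding to arrayed compounds as a control protein.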 The following applies: higher = more signal.
Assay [7] is described as follows: probe aInhba binding on compound microarray – biochemical, small-molecule microarray, 635/667 nm fluorescence, primary screen (AID 1148).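 Also: score merges 667nm spot fluorescence with signal-to-noise for antibody binding to printed compounds.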 The following applies: higher = more signal.
Assay [8] addresses Torsin-1A (Homo sapiens) (UniProt O14656). Kind of assay: TOR1A wild-type binding on microarray – cell lysate, small-molecule microarray, lysate, 635/667 nm, primary screen (AID 1149). To be noted: COS7 hTOR1A-WT lysate, 635 nm fluorescence, higher = more signal.
The target is the same in assay [9]. Kind of assay: torsin A mutant lysate binding on microarrays – cell lysate, small-molecule microarray, COS7 lysate, 635/667 nm fluorescence, primary screen (AID 1150).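 Also: score pools 667 nm emission and signal to noise measuring lysate protein binding.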 To be noted: COS7 hTOR1A mutant lysate, 635 nm fluorescence, higher = more signal.
The subject of assay [10] is Sonic hedgehog protein (Shh). Kind of assay: Sonic hedgehog microarray binding compounds – biochemical, small-molecule microarray, 635/667 nm fluorescence, primary screen (AID 1151).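 Also: Shh protein binding to compounds spotted on small-molecule microarray slides; score combines spot fluorescence intensity with signal-to-noise across triplicate slides.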 To be noted: 635 nm fluorescence, higher = more signal.
The nature of assay [11]: optical density shifts of acrAB sulA E. coli – strain DRC41, OD650, 48 h, E. coli filamentation inducer project, primary screen (AID 1152).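 Also: E. coli MC1000 strain DRC41 lacking acrAB efflux pump and sulA.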 To be noted: higher = more signal, called active from +8 up or from −8 down.
Assay [12] can be described thus: probe aLefty1 binding on compound microarray – biochemical, small-molecule microarray, 635/667 nm fluorescence, primary screen (AID 1153).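 Also: score merges spot fluorescence with signal-to-noise ratio from the scanned slide images.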 To be noted: higher = more signal.
Assay [13] can be described thus: plasmodial surface anion channel blockers, osmotic lysis – cell-based, P. falciparum Indochina, OD700, 1 h, primary screen (AID 1154). To be noted: P. falciparum Indochina infected RBC osmotic lysis, higher = more signal, called active from +8 up or from −8 down.
Assay [14] in a line: plasmodial surface anion channel blockers, osmotic lysis – cell-based, P. falciparum Indochina, OD700, 2 h, primary screen (AID 1155).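 Also: lysis reports solute entry through the parasite surface anion channel PSAC.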 The following applies: P. falciparum Indochina infected erythrocytes, higher = more signal, called active from +8 up or from −8 down.
Assay [15] in a line: changes in parasitized red cell lysis, either direction – P. falciparum Indochina, OD700, 3 h, PSAC antagonist project, primary screen (AID 1156). The following applies: P. falciparum-infected erythrocytes, osmotic lysis, higher = more signal, called active from +8 up or from −8 down.
The nature of assay [16]: plasmodial surface anion channel blockers, osmotic lysis – cell-based, P. falciparum Indochina, OD700, 18 h, primary screen (AID 1157). To be noted: P. falciparum Indochina infected erythrocytes, osmotic lysis OD700, 18 h; higher = more signal, called active from +8 up or from −8 down.
Assay [17] is described as follows: S6 kinase pathway phospho-S6 level changes – cell-based, A549, cytoblot, luminescence, serum-stimulated, primary screen (AID 1158).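 Also: serum-stimulated A549 lung adenocarcinoma cells; signal is phosphorylated S6 detected by cytoblot immunostaining with HRP secondary.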 The following applies: 5 h, higher = more signal.
The target in assay [18] is NADPH oxidase 2 (Homo sapiens) (UniProt P04839). Kind of assay: compounds shifting NOX2 Amplex Red fluorescence – cell-based, HEK293-NOX2, PMA-stimulated, NOX inhibitor project, primary screen (AID 1159). Also: test concentration not given here. The following applies: 45 min, higher = more signal, called active from +8 up or from −8 down.
In assay [19] the target is NADPH oxidase 4 (Homo sapiens) (UniProt Q9NPH5). Kind of assay: compounds shifting NOX4 Amplex Red fluorescence – cell-based, HEK293-NOX4, tetracycline-induced, NOX inhibitor project, primary screen (AID 1160). The following applies: HEK293-NOX4, Amplex Red H2O2 fluorescence, 45 min; higher = more signal, called active from +8 up or from −8 down.
Assay [20] addresses NADPH oxidase 5 (Homo sapiens) (UniProt Q96PH1). Kind of assay: compounds shifting NOX5 Amplex Red fluorescence – cell-based, HEK293-NOX5, NOX inhibitor project, primary screen (AID 1161). The following applies: HEK293-NOX5, ionomycin, 45 min, higher = more signal.

Torsin-1A (Homo sapiens), sequence (O14656 whole entry, looked up): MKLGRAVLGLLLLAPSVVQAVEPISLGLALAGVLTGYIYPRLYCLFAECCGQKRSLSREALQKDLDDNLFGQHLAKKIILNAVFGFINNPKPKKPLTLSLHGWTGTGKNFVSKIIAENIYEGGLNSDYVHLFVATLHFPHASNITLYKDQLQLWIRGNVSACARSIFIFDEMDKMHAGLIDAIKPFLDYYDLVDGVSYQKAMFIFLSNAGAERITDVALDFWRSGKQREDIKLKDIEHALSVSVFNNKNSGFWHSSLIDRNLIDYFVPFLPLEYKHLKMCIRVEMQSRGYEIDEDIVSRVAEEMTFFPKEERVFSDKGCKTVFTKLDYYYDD
NADPH oxidase 5 (Homo sapiens), sequence (Q96PH1 whole entry, looked up): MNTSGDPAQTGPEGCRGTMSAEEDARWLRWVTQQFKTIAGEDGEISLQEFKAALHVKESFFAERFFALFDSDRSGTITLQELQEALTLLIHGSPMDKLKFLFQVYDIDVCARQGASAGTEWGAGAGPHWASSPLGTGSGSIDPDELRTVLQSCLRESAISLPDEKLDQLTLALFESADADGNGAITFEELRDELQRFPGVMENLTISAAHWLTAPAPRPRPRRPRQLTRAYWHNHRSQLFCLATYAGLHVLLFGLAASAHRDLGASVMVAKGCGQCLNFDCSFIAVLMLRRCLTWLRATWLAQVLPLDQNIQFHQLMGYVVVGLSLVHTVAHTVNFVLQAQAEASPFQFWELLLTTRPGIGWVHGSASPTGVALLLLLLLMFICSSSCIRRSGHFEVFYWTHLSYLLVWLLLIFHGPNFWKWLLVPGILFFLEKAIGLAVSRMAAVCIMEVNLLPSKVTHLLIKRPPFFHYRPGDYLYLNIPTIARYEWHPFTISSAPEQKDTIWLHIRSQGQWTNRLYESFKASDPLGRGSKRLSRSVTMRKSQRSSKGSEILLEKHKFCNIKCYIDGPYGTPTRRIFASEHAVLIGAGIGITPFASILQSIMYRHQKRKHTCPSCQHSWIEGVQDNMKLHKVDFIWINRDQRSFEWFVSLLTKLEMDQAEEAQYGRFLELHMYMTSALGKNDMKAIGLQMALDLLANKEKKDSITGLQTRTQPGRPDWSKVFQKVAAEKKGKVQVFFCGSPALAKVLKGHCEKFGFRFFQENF
Streptavidin (Streptomyces avidinii), sequence (P22629 whole entry, looked up): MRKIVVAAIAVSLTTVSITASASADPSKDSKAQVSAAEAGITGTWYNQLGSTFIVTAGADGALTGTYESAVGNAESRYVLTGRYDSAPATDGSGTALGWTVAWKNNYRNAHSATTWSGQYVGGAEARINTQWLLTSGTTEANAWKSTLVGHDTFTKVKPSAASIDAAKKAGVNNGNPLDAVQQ
NADPH oxidase 2 (Homo sapiens), sequence (P04839 whole entry, looked up): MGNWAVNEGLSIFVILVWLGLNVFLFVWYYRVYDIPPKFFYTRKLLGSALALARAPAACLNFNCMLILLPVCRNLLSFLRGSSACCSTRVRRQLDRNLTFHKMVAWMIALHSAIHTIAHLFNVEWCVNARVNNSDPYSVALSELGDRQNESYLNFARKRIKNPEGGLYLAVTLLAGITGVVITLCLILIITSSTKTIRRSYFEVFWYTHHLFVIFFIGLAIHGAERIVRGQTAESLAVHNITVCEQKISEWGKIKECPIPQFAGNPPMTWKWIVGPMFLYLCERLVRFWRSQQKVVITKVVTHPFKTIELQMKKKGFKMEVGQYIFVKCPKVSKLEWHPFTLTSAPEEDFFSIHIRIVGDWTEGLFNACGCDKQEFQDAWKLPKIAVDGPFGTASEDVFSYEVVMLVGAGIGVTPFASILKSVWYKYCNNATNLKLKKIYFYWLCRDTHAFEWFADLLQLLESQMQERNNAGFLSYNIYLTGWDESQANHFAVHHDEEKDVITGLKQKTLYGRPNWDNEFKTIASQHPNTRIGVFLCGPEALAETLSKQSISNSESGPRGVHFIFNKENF
NADPH oxidase 4 (Homo sapiens), sequence (Q9NPH5 whole entry, looked up): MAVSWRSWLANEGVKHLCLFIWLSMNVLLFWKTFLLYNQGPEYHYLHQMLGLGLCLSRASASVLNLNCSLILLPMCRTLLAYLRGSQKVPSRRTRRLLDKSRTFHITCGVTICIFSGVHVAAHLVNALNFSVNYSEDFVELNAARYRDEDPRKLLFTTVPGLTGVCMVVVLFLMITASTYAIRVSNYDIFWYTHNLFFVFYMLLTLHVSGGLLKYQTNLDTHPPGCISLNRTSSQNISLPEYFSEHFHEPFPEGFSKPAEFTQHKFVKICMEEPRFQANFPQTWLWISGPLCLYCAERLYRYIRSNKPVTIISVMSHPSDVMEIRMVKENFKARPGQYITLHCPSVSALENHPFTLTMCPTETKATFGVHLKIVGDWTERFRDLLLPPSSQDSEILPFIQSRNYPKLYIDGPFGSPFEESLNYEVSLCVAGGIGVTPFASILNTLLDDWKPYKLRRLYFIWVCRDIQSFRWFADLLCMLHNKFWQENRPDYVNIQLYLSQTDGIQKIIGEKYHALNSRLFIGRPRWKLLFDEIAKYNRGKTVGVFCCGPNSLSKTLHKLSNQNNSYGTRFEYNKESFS

In the case of `CCOC(=O)C[C@H]1[C@H](OC(=O)c2ccccc2-c2ccccc2)[C@@H](NC(=O)c2ccccc2)c2cc(OCCCO)ccc2N1C(=O)Cc1ccc(OC)cc1`, the composite z-score in [1] was -0.105; in assay [6] it was 0.621; in assay [7] it was -0.154; with Torsin-1A (Homo sapiens) [8], -0.193; with Torsin-1A (Homo sapiens) [9] it was 0.0375; in assay [10] it was 0.0772. Besides, in assay [12], the composite z-score was -0.193. For the same molecule, the z-score in [2] is 0.0692 (inactive); in [3], -0.228 (inactive); in [4], 1.58 (inactive); in assay [5] it was 0.0006 (inactive); in assay [11] it was -0.81 (inactive); in assay [13], 2.01 (inactive). Also, the z-score was 0.318 (inactive) in [14]; -0.338 (inactive) in [15]; 0.109 (inactive) in [16]; 0.0269 in assay [17]; 0.639 (inactive) in assay [18]; 1.22 (inactive) in [19]. In addition, the z-score in assay [20] was 0.327.
As for `COc1ccccc1CN1C(=O)c2ccccc2[C@](Cc2ccccc2I)(C(=O)NCCN2CCOCC2)[C@@H]1c1ccc(CO)cc1`, the composite z-score in assay [1] was 0.375; in [6] it was 0.593; in assay [7], -0.101; with Torsin-1A (Homo sapiens) [8], 0.301; in the assay with Torsin-1A (Homo sapiens) [9], 0.504; in [10], 1.48. The molecule further showed a composite z-score in assay [12] of -0.181. Also, the z-score was -4.52 (inactive) in assay [2]; 0.506 (inactive) in [3]; 0.648 (inactive) in [4]; -0.746 (inactive) in [5]; 0.117 (inactive) in assay [11]; 9.62 (active) in assay [13]. The z-score in assay [14] was 0.349 (inactive); in assay [15], -0.113 (inactive); in [16], -0.385 (inactive); in [17], 1.39; in [18], -1.81 (inactive); in [19], 0.454 (inactive). Also, the z-score in assay [20] is -0.824.
Take `C=CCC(OC(C)=O)[C@@H]1[C@@H](N(Cc2ccc(-c3cccc(C(F)(F)F)c3)o2)C(=O)c2cccc3ccccc23)c2cc(OCCCO)ccc2N1C(=O)c1ccc(-c2ccccc2)cc1` (stereo not given in full): the composite z-score in assay [1] was 0.0391; in [6], 0.0133; in [7], -0.0112; with Torsin-1A (Homo sapiens) [8] it was 0.1; in the assay with Torsin-1A (Homo sapiens) [9], -0.138; in assay [10] it was 1.06. The molecule also yielded a composite z-score in assay [12] of -0.012. In addition, the z-score was -1.63 (inactive) in [2]; 0.595 (inactive) in [3]; -0.272 (inactive) in assay [4]; -0.262 (inactive) in assay [5]; -0.985 (inactive) in assay [11]; 0.531 (inactive) in assay [13]. Moreover, the z-score is 0.431 (inactive) in assay [14]; 2.33 (inactive) in assay [15]; 0.485 (inactive) in assay [16]; -0.326 in [17]; -0.959 (inactive) in assay [18]; -1.45 (inactive) in [19]. The z-score in assay [20] is -1.08.
On to `COc1ccc([Si](C)(C)[C@@H]2[C@@H](CC(=O)N(CCO)Cc3ccccc3)O[C@]3(C(=O)N(C)c4c(Br)cc(C)cc43)[C@H]2C)cc1`, for which the composite z-score in [1] was 0.312; in [6], -0.212; in assay [7], -0.152; with Torsin-1A (Homo sapiens) [8], 0.268; in the assay with Torsin-1A (Homo sapiens) [9], -0.0496; in [10], 1.91. In [12], the composite z-score is -0.103. Besides, the z-score in assay [2] is -5.28 (inactive); in assay [3], 0.336 (inactive); in assay [4], 18.2 (active); in assay [5], 0.429 (inactive); in [11], -1.98 (inactive); in assay [13], 26.6 (active). The z-score in assay [14] was 14.2 (active); in assay [15] it was 0.233 (inactive); in assay [16], 2.09 (inactive); in assay [17], 0.336; in [18], -1.91 (inactive); in assay [19], -0.00605 (inactive). Moreover, the z-score in assay [20] was -1.28.
For `CCCNC(=O)[C@@H]1c2ccccc2C(=O)N(CC23CC4CC(CC(C4)C2)C3)[C@H]1c1ccc(CO)cc1`, the composite z-score in assay [1] was 0.435; in assay [6], 0.673; in [7], -0.118; with Torsin-1A (Homo sapiens) [8], 0.92; in the assay with Torsin-1A (Homo sapiens) [9], -0.0207; in [10], 1.05. Also, the composite z-score in assay [12] was 0.376. Moreover, the z-score in assay [2] was -4.68 (inactive); in assay [3] it was -0.929 (inactive); in [4] it was 0.764 (inactive); in [5], -0.517 (inactive); in assay [11], -0.59 (inactive); in assay [13] it was 2.45 (inactive). Further, the z-score in assay [14] was 0.79 (inactive); in assay [15], 1.88 (inactive); in assay [16] it was 0.276 (inactive); in [17], 0.171; in assay [18] it was 0.717 (inactive); in assay [19], -1.2 (inactive). Further, the z-score in [20] is -2.76.
